# Values joined by “and” are separate entries in the source; they are usually repeats but may differ in a detail not shown here. Identical values can stand only once. Inconclusive results are not listed. Where a call stands in place of a potency, no number is given. Active and inactive are the calls of the source. Unless noted, calls come from the whole dose curve.
# Test: qHTS assay for small molecules that induce genotoxicity in human embryonic kidney cells expressing luciferase-tagged ATAD5 (AID 651632; active = well fitted activation curve with a large enough effect in the repeat runs; note: nearly all actives have a fitted effect of over 15% in size)
# Conditions: HEK293T ATAD5-luciferase induction, 16 h; series mostly up to 83.3 µM
# Outline: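 Increased luciferase signal from ATAD5-tagged reporter cells indicates DNA-damage-driven ATAD5 induction. HEK293T cells are treated for 16 hr at 37C before detection with Amplite.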
row,Compound,Potency
1,CCC1(C2=NCCN2)Cc2ccccc2O1 (centres undefined),inactive
2,O=C(O)C(O)C(O)C(=O)O (centres undefined),inactive
3,CC(Oc1cc(Cl)c(Cl)cc1Cl)C(=O)O (centres undefined),inactive
4,CN1C[C@H](C(=O)N[C@]2(C)O[C@@]3(O)[C@@H]4CCCN4C(=O)[C@H](Cc4ccccc4)N3C2=O)C=C2c3cccc4[nH]cc(c34)C[C@H]21,inactive
5,C=C(C)C(=O)OCCCCOC(=O)C(=C)C,inactive
6,Cc1ccc(N)c(C)c1,inactive
7,CC[N+]1(CCOC(=O)C(O)(c2ccccc2)c2ccccc2)CCCCC1,inactive
8,O=CC=O,inactive
9,O=P(OCC(Br)CBr)(OCC(Br)CBr)OCC(Br)CBr (centres undefined),inactive

# Test: qHTS assay for small molecule agonists of the p53 signaling pathway - cell viability (AID 651633); note: nearly all actives have a fitted effect of over 30% in size; note: potency is the fitted concentration of half-maximal effect
# Conditions: p53RE-bla HCT-116 viability, ATP luminescence, 16 h; series mostly up to 83.3 µM
# Outline: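 Viability counter-read: CellTiter-Glo luminescence (30 min, room temperature) in the same p53RE-bla plates. These plates had been exposed to compounds for 16 h at 37 C.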
row,Compound,Potency
1,Cc1ncc(C[n+]2csc(CCO)c2C)c(N)n1,inactive
2,CC(C)(C)N(NC(=O)c1ccc(Cl)cc1)C(=O)c1ccccc1,inactive
3,CCCN(CCOc1c(Cl)cc(Cl)cc1Cl)C(=O)n1ccnc1,inactive
4,NP(N)(=O)NC(=O)c1ccc(F)cc1,inactive
5,CN1C(=O)CN=C(c2ccccc2)c2cc([N+](=O)[O-])ccc21,inactive
6,O=C(O)CCCOc1ccc(Cl)cc1Cl,inactive
7,O=C(O)C(F)(F)C(F)(F)C(F)(F)C(F)(F)C(F)(F)C(F)(F)C(F)(F)C(F)(F)F,61.1 µM (active)
8,Nc1ccc2c(c1)Cc1ccccc1-2,inactive
9,C[CH2][Hg][S]c1ccccc1C(=O)O,3.35 µM (active) and 2.43 µM (active)
10,O=P(OCC(Br)CBr)(OCC(Br)CBr)OCC(Br)CBr (centres undefined),inactive

# — PubChem BioAssay (Tox21)
